Each structure is given as a SMILES string. Activity calls are given as the source filed them.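 How the source made its calls, unless noted: active means mean z-score across replicates of 1.96 or higher in either the MELAS or the Rieske mutant cell line; inactive means the rest.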

Test [1] in a line: sensitizers of A549 cells to miR-34 induction, primary screen, imaging, A549 dox-inducible miR-34, nuclei and caspase counts (AID 1347080;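 active means compounds whose cell count with miR-34 switched on is under 0.7 times the count with it off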). The following applies: A549 miR-34 inducible, Hoechst nuclei count, 48 h.
Test [2] in a line: survival rescue of mitochondrial mutant cells in low glucose, primary screen, MELAS cybrids, Rieske KO mouse fibroblasts, CellTiter-Glo (AID 1508586).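 Further: z relative to plate mean and SD of compound and empty wells.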
Setting [3] is: stronger effect = lower value, cell number ratio, induced over uninduced.
The mark [4] stands for this setting: measured here: relative caspase fold change +Dox/-Dox.
[5] abbreviates: measured here: total cells with miR-34 induction, stronger effect = lower value.
[6] abbreviates: measured here: total cells without miR-34 induction.
Where [7] appears, read: MELAS cybrid survival, CellTiter-Glo 48 h, stronger effect = higher value.
Where [8] appears, read: Rieske KO mouse fibroblast survival, CellTiter-Glo 72 h.
Further: test concentration not given here.

As for `CCCC(Nc1nc(-c2ccc(NC(=O)NCC)c(OC)c2)ncc1C)c1cccnc1` (stereo not drawn), the fold change was 1.06 (inactive) in test [1] (setting [3]) and 0.656 in test [1] (setting [4]). In addition, the cell count in test [1] (setting [5]) was determined as 1450; in test [1] (setting [6]), 1370. For the same compound, the z-score in test [2] (setting [7]) was 2.93 (active); in test [2] (setting [8]), -1.09.
With `CC1CCN(CCC2CCCN2S(=O)(=O)c2cccc(O)c2)CC1` (stereo not drawn), the fold change in test [1] (setting [3]) is 0.96 (inactive); in test [1] (setting [4]) it was 0.546. For the same compound, the cell count in test [1] (setting [5]) came out at 7750; in test [1] (setting [6]), 8080. For the same compound, the z-score in test [2] (setting [7]) was -0.371 (inactive); in test [2] (setting [8]), -0.0766.
With `Cc1[nH]c2ccccc2c1CCNCc1ccc(C=CC(=O)NO)cc1`, the fold change in test [1] (setting [3]) was 0.894 (inactive); in test [1] (setting [4]) it was 0.866. The cell count amounted to 1040 in test [1] (setting [5]) and 1160 in test [1] (setting [6]). Besides, the z-score in test [2] (setting [7]) was -0.232 (inactive); in test [2] (setting [8]), -2.76.
For `CC(O)[C@H]1C(=O)N2C(C(=O)OCOC(=O)C(C)(C)C)=C(SC3CN(C4=NCCS4)C3)C(C)[C@@H]12` (stereo partly drawn), the fold change in test [1] (setting [3]) is 0.943 (inactive); in test [1] (setting [4]), 0.543. Moreover, the cell count is 8990 in test [1] (setting [5]) and 9530 in test [1] (setting [6]). Moreover, the values for the z-score in test [2] (setting [7]) and in test [2] (setting [8]) were -0.198 (inactive) and -0.552, respectively.
Consider `CCN(CC)CCN(Cc1ccc(-c2ccc(C(F)(F)F)cc2)cc1)C(=O)Cn1c(SCc2ccc(F)cc2)nc(=O)c2c1CCC2`, for which the figures for the fold change in test [1] (setting [3]) and in test [1] (setting [4]) were 0.577 (active) and 1.58, respectively. In addition, the values for the cell count in test [1] (setting [5]) and in test [1] (setting [6]) were 1110 and 1920, respectively. The z-score is -0.397 (inactive) in test [2] (setting [7]) and -1.15 in test [2] (setting [8]).
With `COC1C=CO[C@]2(C)Oc3c(C)c(O)c4c(O)c(c5c(nc6cc(C)ccn65)c4c3C2=O)NC(=O)C(C)=CC=CC(C)C(O)C(C)C(O)C(C)C(OC(C)=O)C1C` (stereo partly drawn), the fold change in test [1] (setting [3]) was 0.885 (inactive); in test [1] (setting [4]), 1.2. Moreover, the cell count in test [1] (setting [5]) came to 7180; in test [1] (setting [6]), 8110. Further, the values for the z-score in test [2] (setting [7]) and in test [2] (setting [8]) were -0.112 (inactive) and 0.022, respectively.
As to `Cc1ccc(C2OC(CO)C(O)C(O)C2O)cc1Cc1ccc(-c2ccc(F)cc2)s1` (stereo not drawn), the fold change is 0.902 (inactive) in test [1] (setting [3]) and 0.772 in test [1] (setting [4]). The cell count in test [1] (setting [5]) amounted to 9160; in test [1] (setting [6]), 10100. In addition, the z-score is -0.448 (inactive) in test [2] (setting [7]) and 0.478 in test [2] (setting [8]).
Regarding `CN1[C@@H]2CC(OC(=O)C(CO)c3ccccc3)C[C@H]1[C@@H]1O[C@H]12` (stereo partly drawn), the figures for the fold change in test [1] (setting [3]) and in test [1] (setting [4]) were 0.946 (inactive) and 0.844, respectively. The cell count in test [1] (setting [5]) is 9480; in test [1] (setting [6]) it was 10000. The z-score is -0.356 (inactive) in test [2] (setting [7]) and 0.736 in test [2] (setting [8]).
In the case of `CC(C)(CO)c1cc2cc(NC(=O)C3(c4ccc5c(c4)OC(F)(F)O5)CC3)c(F)cc2n1CC(O)CO` (stereo not drawn), the values for the fold change in test [1] (setting [3]) and in test [1] (setting [4]) were 0.912 (inactive) and 1.56, respectively. For the same compound, the cell count in test [1] (setting [5]) was 8420; in test [1] (setting [6]) it was 9220. Also, the z-score in test [2] (setting [7]) is -0.252 (inactive); in test [2] (setting [8]) it was -0.139.
As to `CC(=O)C1CC[C@H]2[C@@H]3CCC4=CC(=O)CC[C@]4(C)[C@@H]3CC[C@]12C` (stereo partly drawn), the fold change in test [1] (setting [3]) is 0.844 (inactive); in test [1] (setting [4]) it was 1.47. The cell count came to 7050 in test [1] (setting [5]) and 8360 in test [1] (setting [6]). Also, the z-score is -0.493 (inactive) in test [2] (setting [7]) and -0.487 in test [2] (setting [8]).
On to `C=C1C[C@@]2(O)O[C@@]3(CC2C(C)C)C(C)CC[C@@H]13` (stereo partly drawn), for which the fold change in test [1] (setting [3]) was 0.988 (inactive); in test [1] (setting [4]), 0.924. Further, the figures for the cell count in test [1] (setting [5]) and in test [1] (setting [6]) were 9960 and 10100, respectively. Besides, the values for the z-score in test [2] (setting [7]) and in test [2] (setting [8]) were -0.407 (inactive) and 0.387, respectively.
As for `COc1cccc2c1C(=O)c1c(O)c3c(c(O)c1C2=O)C[C@@](O)(C(=O)CO)C[C@@H]3OC1CC(N)C(OC2CCCCO2)C(C)O1` (stereo partly drawn), the fold change in test [1] (setting [3]) was 1.07 (inactive); in test [1] (setting [4]), 1.21. Also, the values for the cell count in test [1] (setting [5]) and in test [1] (setting [6]) were 1240 and 1150, respectively. For the same compound, the z-score in test [2] (setting [7]) is 3.19 (active); in test [2] (setting [8]), -0.724.
For `C=C[C@]1(C)CC(OC(=O)CSC(C)(C)CNC(=O)C(N)C(C)C)[C@@]2(C)C(C)CC[C@]3(CCC(=O)[C@H]32)C(C)C1O` (stereo partly drawn), the fold change was 0.851 (inactive) in test [1] (setting [3]) and 1.9 in test [1] (setting [4]). The cell count in test [1] (setting [5]) came out at 6360; in test [1] (setting [6]), 7470. In addition, the z-score in test [2] (setting [7]) is 6.17 (active); in test [2] (setting [8]), 2.78.
Take `COCCCOc1cc(CC(CC(N)C(O)CC(C(=O)NCC(C)(C)C(N)=O)C(C)C)C(C)C)ccc1OC` (stereo not drawn): the fold change was 0.942 (inactive) in test [1] (setting [3]) and 0.734 in test [1] (setting [4]). The figures for the cell count in test [1] (setting [5]) and in test [1] (setting [6]) were 7600 and 8060, respectively. For the same compound, the z-score in test [2] (setting [7]) was 0.18 (inactive); in test [2] (setting [8]), -0.179.
For `NC1(C(=O)NC(CCO)c2ccc(Cl)cc2)CCN(c2ncnc3[nH]ccc23)CC1` (stereo not drawn), the fold change in test [1] (setting [3]) is 1.01 (inactive); in test [1] (setting [4]) it was 0.36. Besides, the cell count in test [1] (setting [5]) was found to be 7310; in test [1] (setting [6]), 7200. Further, the z-score in test [2] (setting [7]) was -0.334 (inactive); in test [2] (setting [8]), -0.0673.
For `OC1CO[C@H]2C(O)CO[C@H]12` (stereo partly drawn), the fold change in test [1] (setting [3]) is 0.905 (inactive); in test [1] (setting [4]), 0.942. In addition, the cell count is 8830 in test [1] (setting [5]) and 9750 in test [1] (setting [6]). Also, the z-score in test [2] (setting [7]) is -0.254 (inactive); in test [2] (setting [8]), -0.154.
With `CC(C)(Cc1ccc2ccccc2c1)NCC(O)COc1cccc(Cl)c1C#N` (stereo not drawn), the fold change in test [1] (setting [3]) was 0.92 (inactive); in test [1] (setting [4]), 0.745. Moreover, the cell count in test [1] (setting [5]) was 8560; in test [1] (setting [6]), 9310. Further, the results for the z-score in test [2] (setting [7]) and in test [2] (setting [8]) were -0.327 (inactive) and 0.584, respectively.
For the compound `CC1(C)CCC[C@@]2(C)[C@H]3CC(=O)O[C@]3(C)CC[C@@H]12`, the fold change is 0.913 (inactive) in test [1] (setting [3]) and 0.659 in test [1] (setting [4]). Also, the values for the cell count in test [1] (setting [5]) and in test [1] (setting [6]) were 9360 and 10200, respectively. Also, the z-score is -0.354 (inactive) in test [2] (setting [7]) and 1.06 in test [2] (setting [8]).
In the case of `NC1=N[C@@]2(c3cc(NC(=O)c4ccc(F)cn4)ccc3F)COC[C@@H]2CS1`, the fold change was 0.902 (inactive) in test [1] (setting [3]) and 1.51 in test [1] (setting [4]). Further, the cell count in test [1] (setting [5]) turned out to be 8500; in test [1] (setting [6]), 9420. Moreover, the z-score in test [2] (setting [7]) was -0.211 (inactive); in test [2] (setting [8]), 0.113.
As for `C=C1C(=O)OC2C1CCC(C)=CCC[C@@]1(C)OC21` (stereo partly drawn), the values for the fold change in test [1] (setting [3]) and in test [1] (setting [4]) were 0.965 (inactive) and 0.646, respectively. For the same compound, the values for the cell count in test [1] (setting [5]) and in test [1] (setting [6]) were 8720 and 9040, respectively. Moreover, the z-score in test [2] (setting [7]) was 0.936 (inactive); in test [2] (setting [8]), -0.281.
For `NC(N)=NN=Cc1c(Cl)cccc1Cl`, the fold change was 0.921 (inactive) in test [1] (setting [3]) and 0.613 in test [1] (setting [4]). The cell count was determined as 8130 in test [1] (setting [5]) and 8830 in test [1] (setting [6]). The z-score in test [2] (setting [7]) is -0.139 (inactive); in test [2] (setting [8]) it was -0.245.
Take `OCC1OC(O[C@]2(CCl)OC(CCl)C(O)C2O)C(O)C(O)C1Cl` (stereo partly drawn): the fold change in test [1] (setting [3]) is 0.895 (inactive); in test [1] (setting [4]), 0.674. In addition, the cell count in test [1] (setting [5]) is 8040; in test [1] (setting [6]) it was 8990. Besides, the results for the z-score in test [2] (setting [7]) and in test [2] (setting [8]) were -0.278 (inactive) and -0.16, respectively.
Consider `CCC(CC)(NC(=O)C(C)C)C(=O)NC(CCCN=C(N)N)C(=O)NC1(C(=O)NC(c2ccc(F)cc2)c2ccc(F)cc2)CCCC1` (stereo not drawn), for which the fold change in test [1] (setting [3]) was 0.936 (inactive); in test [1] (setting [4]), 0.709. For the same compound, the results for the cell count in test [1] (setting [5]) and in test [1] (setting [6]) were 9110 and 9730, respectively. Moreover, the z-score in test [2] (setting [7]) was -0.415 (inactive); in test [2] (setting [8]), -0.654.

The values above are taken from PubChem BioAssay.
